This passage reports INHIBITION results from ChEMBL document CHEMBL4513216, “Probing the Open Global Health Chemical Diversity Library for Multistage-Active Starting Points for Next-Generation Antimalarials” (ACS Infect Dis, 2020).

Each structure is given as a SMILES string. In all, about 68,000 compounds went through this assay and about 2,700 (4%) showed an effect of 50% or more. Shown is part of a subset that was picked to be rich in strong results.

The experiment deals with Plasmodium berghei. Description: Screen against P. berghei liver stage (PbLuc), transformed with Luciferase, at 2uM. Type of experiment: functional, HepG2. Particulars: tested at 2 uM.
`Cc1cc(C)n(CCC2CC(=O)Nc3cc(O)c(C)cc32)n1` (stereo not given): the INHIBITION is reported as -32.52%. Next, `Cc1oncc1C(=O)N1CC[C@H]2[C@H]1CCN2S(C)(=O)=O`: 15.36%. As for `COc1ccc(OCCCNCCn2cccn2)cc1`, the INHIBITION is reported as 31%. `CCC(C)Oc1cc(C(=O)Nc2nc(C)ns2)ccn1` (stereo not given): the INHIBITION is listed as 52.98%. Next, `CN(C)CCN1CCN(C(=O)c2ccn(C)c(=O)c2)CC1`: 5.59%; `CNC(=O)Cn1nc(C(C)C)c2cnn(C(C)(C)C)c2c1=O`: -30.6%. Next, `CN(C(=O)c1cc(F)ccc1F)[C@@H]1CC[C@@H](O)[C@@H]1O`: 41.21%; `Cc1ccc([C@@H]2CN(C(=O)c3ccsc3)C[C@H]2NC(=O)C2CC2)cc1`: 50.57%. For the compound `O=C(NCc1cc[nH]n1)NC1CCCN(c2ncccn2)C1` (stereo not given), the INHIBITION came to 12.8%. Next, `O=C(CCN1C[C@@H]2CC[C@H]1CN(c1ncccn1)C2)NCc1ccco1`: 22.27%; `O=C(C1CCOCC1)N1CCOC(CC2CCCCC2)C1` (stereo not given): 28.91%. Take `Cn1ccc(C(=O)NCc2ccc(N3CCOCC3)nc2)cc1=O`: the INHIBITION is 52.17%. `Cc1nc(C2CCN(S(C)(=O)=O)CC2)nc2c1CCC(=O)N2CC(C)C`: the INHIBITION is reported as 0.12%.

Regarding `CCCn1cc(Cl)c(C(=O)N2C[C@H]3CC(OC)C[C@H]3C2)n1` (stereo not given in full), the INHIBITION was -13.75%. For `CC(C)c1ccc(CCC(=O)N2CCOCC2c2ncon2)cc1` (stereo not given) the value was 15.47%; for `Cc1cc(C(C)(O)CNC(=O)OC(C)(C)C)c(C)o1` (stereo not given), 25.21%. Take `CCOC(=O)NC(CNC(=O)c1ncccn1)CC(C)C` (stereo not given): the INHIBITION was 2.41%.

Take `CCN1CCN(C2CCN(Cc3ccc(Cl)s3)CC2)C1=O`: the INHIBITION is given as 18.52%.

Regarding `Cc1csc(CNc2cnn(CC(C)C)c2)n1`, the INHIBITION is reported as 3.58%. Consider `CC(C)(NCCCOc1ccc(C#N)cc1)c1nccs1`, for which the INHIBITION was 9.27%.

`Nc1ncc(-c2csc(NC(=O)C[C@H]3COCCN3)n2)cn1`: the INHIBITION is reported as 62.99%. Turning to `O=C1CCSCC(C(=O)N2CCN(C3CCCCC3)CC2)N1` (stereo not given), the INHIBITION turned out to be 51.94%. For `COCC(=O)N1CCN(S(=O)(=O)c2ccccc2)[C@H]2CS(=O)(=O)C[C@H]21` the value was 15.75%. For `Cc1ccc2cc(C3(O)CCN(C(=O)CN4CCCC4)CC3)ccc2n1` the value was 8.65%; for `COc1ncccc1CNC(=O)NCCNC(=O)c1ccco1`, 39.92%.

Take `COc1ccc(CN2CCC3(CC2)CCN(CC2CC2)C3=O)cc1`: the INHIBITION is recorded as -0.64%.

Regarding `CNC(=O)C(C)(C)NC(=O)c1cc(COc2cccc(C(C)=O)c2)[nH]n1`, the INHIBITION is recorded as -8.74%. Consider `O=C(O)c1ccnc(SCC(=O)c2ccccc2)c1`, for which the INHIBITION is listed as 25.23%.

Turning to `CCN1C(=O)CO[C@@H]2CN(C(=O)C3CCOCC3)C[C@H]21`, the INHIBITION was 18.31%. Next, `CCSc1ncc(-c2nccn2CCN(C)C)cn1`: 59.03%; `CNS(=O)(=O)c1csc(C(=O)N(C)Cc2sccc2C)c1`: 46.97%; `O=C(CS(=O)(=O)c1ccc(Cl)cc1)NC1CCCc2ccccc21` (stereo not given): 44.37%.

As to `COc1ccc(CN2CCC3(CCCN(c4ncc(F)cn4)C3)C2)cc1` (stereo not given), the INHIBITION is -50.35%. For `Cc1ncsc1C(=O)NC1CCN(CCC(=O)Nc2ccccc2)CC1`, the INHIBITION was determined as 1.02%.

`N#Cc1cc(F)c(N2CCC(NS(=O)(=O)c3cccs3)CC2)c(F)c1`: the INHIBITION was 24.17%. For `CCC1CN(Cc2nc(C(C)C)no2)CCC(=O)N1Cc1ccccc1` (stereo not given) the value was 8.14%; for `FC(F)(F)c1[nH]nc2c1CN(Cc1ccccc1)CC2`, 57.77%; for `CCn1c(C2CCN(C(=O)c3ccc4sc(C)nc4c3)CC2)n[nH]c1=O`, 26.49%.

For the compound `CCCN(CCC)S(=O)(=O)NC(C)C(=O)N(C)C` (stereo not given), the INHIBITION is listed as -9.87%.

Turning to `CCc1cc(CNC(=O)N(C2CC2)C(C)c2ccco2)on1` (stereo not given), the INHIBITION worked out at -27.89%. For `Cn1cnc(S(=O)(=O)NCCN2CCCCCC2=O)c1Cl` the value was 3.86%; for `Cc1cnc(CN(C)C(=O)C23CNCC2CNC3)[nH]1` (stereo not given), -16.03%.

Regarding `CCc1ccc(C(C)NC(=O)N2CCC(n3cncn3)CC2)cc1` (stereo not given), the INHIBITION is 38.06%. For `Cn1ccc(C(=O)NC2CCC23CCN(C(=O)c2cnccn2)CC3)c1` (stereo not given) the value was -3.25%; for `CCc1cnc(CN(C)C2CCN(CCc3ccccn3)C2)o1` (stereo not given), -3.88%; for `CCC(=O)N1CCN(c2nc(C)nc3c(C)nn(C)c23)CC1`, 13.72%. Next, `COc1cc(CN2CCCCCC2c2cccs2)cc(OC)c1O` (stereo not given): 50.46%; `CCC1=N[C@@]2(CC[C@@H]3CN(Cc4ccc(F)cc4)C[C@@H]32)C(=O)N1C`: -22.23%. Consider `Cc1cnn(CC(C)NCc2cccnc2)c1` (stereo not given), for which the INHIBITION was determined as 8.13%. In the case of `CC(Cn1cccn1)NCc1nc(-c2cccnc2)no1` (stereo not given), the INHIBITION is given as -15.36%. For `Cn1cc(N2C(=O)CC[C@@H]3[C@H]2CCN3Cc2nccs2)cn1` the value was -20.87%; for `COc1ccc(CC2CN(C(=O)c3coc(C)n3)CCO2)cc1` (stereo not given), -10.03%. For `CCN(C(=O)CN(CC(N)=O)C(C)C)C1=CCCC1` the value was 25.21%; for `COc1cc(CNC(=O)Nc2nnc(C(C)C)s2)ccc1O`, -33.43%. Next, `CN(Cc1ccco1)[C@@H]1CN(Cc2ccc(F)cc2)C[C@@H]2CCCO[C@@H]21`: 29.73%; `Cc1nccc([C@H]2C[C@@H]3CCN(S(=O)(=O)N(C)C)C[C@H]3O2)n1`: 21.33%; `COc1ccnc(N2CCC3(CC2)[C@H](O)C[C@@H]3OCCN(C)C)n1`: -2.96%. With `CO[C@H]1CCN(C(=O)c2ccsc2)[C@@H]2CN(CC3CC3)C[C@H]12`, the INHIBITION was -1.45%. Next, `COCC(=O)N1CCn2c(CN3CCN(C)CC3)cnc2C1`: -11.88%. Next, `O=S(=O)(C1CC1)N1C[C@H](Oc2ccccn2)[C@H]2OCCC[C@H]21`: 17.77%. Next, `Cc1nc(N2CCN(C)CC2)ncc1C(=O)N1CC[C@](C)(O)[C@H](C)C1`: -5.13%; `NC(=O)NC(=O)C(c1ccccc1)N1CCN(Cc2ccsc2)CC1` (stereo not given): 50.3%; `Cc1c(C(=O)N2CC(C)(C)C2(C)C)nnn1-c1cccc2cnccc12`: -107.15%. `CNC(=O)CCc1cc(C)nc(C2CCN(c3ccccc3)CC2)c1`: the INHIBITION amounted to -107.54%.

`CCc1ccc(NC(=O)N2C[C@@H]3C[C@H](C(=O)NC4CCC4)[C@H](C2)O3)cc1`: the INHIBITION is given as 25.08%. For `CC(C)(C)c1nc(CN2CCCC2c2nnc3ccccn23)no1` (stereo not given) the value was -12.01%; for `Cn1nc(-c2ccccc2)cc1[C@H]1CN2CC[C@H]1C[C@@H]2CNS(C)(=O)=O`, 62.25%; for `O=C(NCC1CC1)[C@@H]1CCO[C@@H]2CCN(Cc3ccsc3)C[C@H]21`, 28.38%. Next, `Cc1cncc(NCc2ccccc2N2CCOCC2)c1`: 11.88%. For the compound `CN1CCC2(CC1)CN(Cc1ccc(C3CCCCO3)o1)CCCN2C` (stereo not given), the INHIBITION is given as -83.94%. For `CCCn1cc(NC2CCSCC2)cn1` the value was 46.58%; for `Cn1cc(N2CCC3(CCN(C(=O)[C@H]4CCCO4)C3)C2=O)cn1` (stereo not given in full), -28.81%; for `CCc1n[nH]c(C2CN(C(=O)c3nc(C)ncc3Cl)CCO2)n1` (stereo not given), 63.95%. Next, `CCS(=O)(=O)N(C)c1ccc(C(=O)N2CCCC(C)C2)cc1` (stereo not given): 62.77%; `CS(=O)(=O)Cc1ccc(C(=O)N2CCCC(n3cncn3)C2)o1` (stereo not given): 12.7%. Next, `c1csc(CN2CCCN(c3ccc(Cn4ccnc4)cn3)CC2)c1`: 17.61%; `Cc1cnn(C2CCCN(C(=O)CCCNc3ncccn3)C2)c1` (stereo not given): -34.45%. In the case of `CCc1[nH]c2c(CNC(=O)C3CCS(=O)(=O)CC3)cc(C)cc2c1C`, the INHIBITION is 13.65%. Next, `Cc1ccnc(C2CCN(C(=O)c3cnn(C)c3)CC2)n1`: 11.74%; `CCCn1nnnc1CN(C)C(C)c1ccc(C)cc1` (stereo not given): 67.28%. Next, `CCS(=O)(=O)N1CCC(Nc2c(F)cc(C#N)cc2F)CC1`: 55.17%; `Cc1nc[nH]c1CN(Cc1ccccc1)C1CC(C)(C)NC(C)(C)C1`: 50.68%. For `CCc1ccc(CN(C)Cc2nc(-c3cnccn3)no2)nc1` the value was -16.76%; for `NC(=O)N1CCC2(CC1)CN(c1ccsc1)C(=O)CO2`, -12.73%.

As to `Cc1cccc(CN2C[C@@H]3OCCN(c4ccnc(N(C)C)n4)[C@@H]3C2)c1`, the INHIBITION is listed as 53.55%. Consider `Cc1nn(C)c2cnn(Cc3ccc(C(=O)N4CCN(C)CC4)o3)c12`, for which the INHIBITION is 1.33%. For `CN1CCCN(C(=O)NCc2ccccc2Cn2cncn2)CC1` the value was 28.62%; for `Cc1nc(O)c2nnn(C[C@H]3CCCN3C(=O)CCC3CCCC3)c2n1`, 6.57%. `Cc1nc(NC(=O)c2c(-n3cnnn3)sc(C)c2C)sc1C`: the INHIBITION was found to be 60.67%. For `CNC(=O)c1nc(COc2ccc3c(c2)OCO3)no1` the value was -15.12%; for `CCCn1cnnc1CNC(=O)C1COc2ccc(OC)cc2C1` (stereo not given), 21.14%; for `O=C(C1CCCCO1)N1CCc2ncnc(NCCO)c2CC1` (stereo not given), 57.89%. For `Cn1ccnc1CNC1CCCN(Cc2noc(C3CC3)n2)C1` (stereo not given) the value was 50.32%. `Cc1nc(CO[C@@H]2CN(Cc3cccs3)[C@@H]3COC[C@@H]32)cs1`: the INHIBITION is 26.01%. For `C[C@@H]1CN(Cc2nc(C(N)=O)no2)CC[C@@]1(O)C1CC1` the value was 59.1%; for `O=C(CN1CCC(Nc2ncccn2)CC1)Nc1ccccc1`, 36.28%. For `Fc1ccccc1-c1cccc(C2CCCN(C3CCOCC3)C2)n1` (stereo not given) the value was 25.4%; for `Cc1cc(C(=O)N2CCC3(CCNCC3)CC2)c2cccc(C)c2n1`, -26.08%; for `COCCCN1CCC(C(=O)c2cc(F)ccc2F)CC1`, -6.4%. As to `Cc1nc2c(C)cccc2cc1C(=O)N1CCC2(CCN(C)CC2)C1`, the INHIBITION is -30.77%.

For the compound `CCOc1ncccc1NC(=O)Nc1c(C)nn(C(C)C)c1C`, the INHIBITION was -10.87%. Next, `CN1CC2(CCN(C(=O)c3ccc(=O)n(C)c3)CC2)CC1=O`: 53.13%. Turning to `Cn1ccnc1CN1CCCN(C(=O)c2ccc3[nH]nnc3c2)CC1`, the INHIBITION is reported as -56.99%. For `CC(=O)N1CCCN(C(=O)c2ccc(=O)n(C)c2)c2ccccc21` the value was 28.18%.

For the compound `O=C(NCCn1ccnc1)N1CCN(c2nccs2)CC1`, the INHIBITION came to -16.42%.
